Measured values from PubChem BioAssay AID624330 (Southern Research Specialized Biocontainment Screening …, 2012).
Among all 340,000 compounds or so, about 2,100 (0.62%) were called active.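 How the source made its calls: active means first-screen hits whose inhibition reached a set limit at any dose in the follow-up dose series; inconclusive means inhibition above the set first-screen limit but never retested; inactive means the rest.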 The list is a sample of the results. Measured potencies and affinities stand elsewhere.

Biological target: Rac GTPase-activating protein 1 (Homo sapiens) (UniProt Q9H0H5)
Assay: blockers of MgcRacGAP-driven Rac1 GTP hydrolysis – biochemical, ADP Hunter fluorescence, primary and confirmatory, confirmation (AID 624330);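 further: fluorescence reports GDP produced by GAP-driven GTP hydrolysis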
Details: MgcRacGAP-stimulated Rac1 GTP hydrolysis, at 30 µM, active compounds read high, GST-tagged Rac1 F28L mutant substrate

Sequence of Rac GTPase-activating protein 1 (Homo sapiens) (Q9H0H5 whole entry, looked up): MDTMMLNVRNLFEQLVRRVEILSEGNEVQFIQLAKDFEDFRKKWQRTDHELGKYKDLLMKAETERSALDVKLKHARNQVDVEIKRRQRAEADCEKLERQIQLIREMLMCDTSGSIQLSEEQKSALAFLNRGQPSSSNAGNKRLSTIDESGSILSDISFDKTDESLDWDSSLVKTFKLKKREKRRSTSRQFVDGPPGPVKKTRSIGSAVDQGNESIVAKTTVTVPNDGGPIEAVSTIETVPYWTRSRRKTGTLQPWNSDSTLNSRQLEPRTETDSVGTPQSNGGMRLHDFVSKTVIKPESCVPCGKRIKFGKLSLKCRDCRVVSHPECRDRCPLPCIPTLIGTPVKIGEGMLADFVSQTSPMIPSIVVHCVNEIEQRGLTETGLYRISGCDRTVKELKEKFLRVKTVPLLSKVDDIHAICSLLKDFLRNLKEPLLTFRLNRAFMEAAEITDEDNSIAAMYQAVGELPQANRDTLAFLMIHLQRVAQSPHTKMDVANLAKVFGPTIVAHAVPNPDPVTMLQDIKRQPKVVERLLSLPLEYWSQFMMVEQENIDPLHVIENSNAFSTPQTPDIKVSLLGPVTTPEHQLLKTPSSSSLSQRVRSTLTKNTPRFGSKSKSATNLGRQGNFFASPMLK

inhibition, inactive:
Cc1cc(C)nc(N2N=C(CSc3ccc(Cl)cc3)CC2=O)n1 3.87%
COc1cccc(C(=O)NNC(=O)Cc2csc(N)n2)c1 10.7%
CCn1c(SCC(=O)c2[nH]c(C)c(C(C)=O)c2C)nnc1-c1ccccc1 11.9%
COc1ccc2cc(CN(C)C(=O)CN3C(=O)NC4(CCCC4)C3=O)ccc2c1 20.2%
CCCNC(=S)Nc1cc2oc3ccccc3c2cc1OC 7.43%
COc1ccccc1CC(=O)Nc1cc2oc3ccccc3c2cc1OC 1.63%
COc1cc2c(cc1NC(=O)CCC(=O)O)oc1ccccc12 17.1%
CNC(=S)Nc1cc2oc3ccccc3c2cc1OC 13.3%
NS(=O)(=O)c1ccc(CCNC(=O)c2ccc(Cl)nc2)cc1 4.85%
COC(=O)C[C@@H]1C[C@@H]2c3cc(NC(=O)NC4CCCCC4)ccc3O[C@@H]2[C@H](CO)O1 0.31%
CC(=O)c1ccc(N2CCN(C(=O)c3ccc(-c4ccccc4)cc3)CC2)cc1 6.62%
CN1c2cccc3cccc(c23)N(C)C1c1cccs1 29.9%
CN1c2cccc3cccc(c23)N(C)C1(C)C 17.8%
Cc1[nH]c2ccc(-c3n[nH]c(=S)n3Cc3ccccc3)cc2c1C 10.2%
c1ccc(-c2csc(NNC3=NCCCCC3)n2)cc1 -65.3%
COc1ccc(CNC(=O)c2ccc[nH]2)cc1Cl -1.95%
COc1cc(-c2n[nH]c(=S)n2-c2ccccc2C(F)(F)F)cc(OC)c1OC 0.91%
CCn1c(C)nc2cc(C(=O)N/N=C/c3ccccc3C)ccc21 4.28%
CCn1c(C)nc2cc(C(=O)NN=Cc3ccc([N+](=O)[O-])cc3)ccc21 8.03%
CCn1c(C)nc2cc(C(=O)N/N=C/c3ccc(N4CCOCC4)cc3)ccc21 9.18%
CCn1c(C)nc2cc(C(=O)N/N=C/c3ccccc3)ccc21 12.6%
CCn1c(C)nc2cc(C(=O)N/N=C/c3ccc(O)c(O)c3O)ccc21 -97%
CCn1c(C)nc2cc(C(=O)N/N=C/c3cccc(OC)c3O)ccc21 15%
O=C(O)CCCN1C(=O)c2ccc(Oc3cccc([N+](=O)[O-])c3)cc2C1=O 1.11%
Cc1ccc(OCC(=O)NNC(=O)c2ccco2)c(C)c1 8.22%
O=C(O)[C@H](CSCc1ccccc1)NS(=O)(=O)c1ccc(F)cc1 9.02%
CCCCn1c(SCC(=O)Nc2cc(C)[nH]n2)nc2ccsc2c1=O 9.99%
CCCCn1c(SCC(=O)c2ccccc2)nc2ccsc2c1=O 9.24%
C=CCn1c(SCC(=O)NC2CC2)nc2sc(CC)cc2c1=O 2.06%
C=CCn1c(SCC(=O)Nc2cc(C)on2)nc2sc(CC)cc2c1=O -5.28%
CN(Cc1ccccc1)C(=O)COC(=O)/C=C/c1ccco1 7.88%
Cc1ccc(NC(=O)Cn2nc(C(=O)O)c3ccccc3c2=O)cc1S(=O)(=O)N1CCOCC1 5.1%
COc1ccc2c(C)cc3nnnn3c2c1 7.23%
COc1ccc2c(C)cc3nncn3c2c1 5.43%
Nc1ccn([C@@H]2O[C@H](COS(=O)(=O)O)[C@@H](O)[C@H]2O)c(=O)n1 9.68%
COc1cccc(CNCc2cccc(Br)c2)c1OC 24.4%
COc1cc(CNCc2cccc(OC)c2OC)cc(OC)c1 20.9%
COCC(C)NCc1cc(Br)ccc1OC (stereo not drawn) 26.2%
COCC(C)NCc1cccc(C)c1 (stereo not drawn) 5.01%
COc1cccc(CNCc2ccccn2)c1OC 8.4%
COc1ccccc1CNCc1ccc(OC)c(OC)c1OC 20.1%
N#CCCn1cc(C(=O)Nc2ccc(C(=O)O)cc2)c(-c2ccc([N+](=O)[O-])cc2)n1 5.44%
O=C(C(=O)c1ccc(O)cc1)c1ccccc1 3.36%
O=C1Cn2c(nc3ccccc32)-c2ccccc2N1 1.15%
CCCCc1ccc(S(=O)(=O)NCCCN2CCCC2=O)cc1 6.42%
Cc1ccc(Cn2c(CCNc3nc(-c4ccc(Cl)c([N+](=O)[O-])c4)cs3)nc3cc(Cl)c(Cl)cc32)cc1 7.46%
CC(C)(C)OC(=O)C[C@H]1C/C=C\C[C@@H](CC(=O)N[C@@H](CO)Cc2ccccc2)C(=O)NC[C@H](c2ccccc2)OC1=O 2.19%
Cc1cn(C2CC(OC(=O)C(C)C)C(CO)O2)c(=O)[nH]c1=O (stereo not drawn) 6.43%
O=c1[nH]cn[nH]1 0.25%
CC(CCN(C)C)OC(=O)c1ccc(C(C)c2ccccc2)o1 (stereo not drawn) 1.78%
Oc1c(Br)cc(Br)cc1C=Nc1ccc2c(c1)OCO2 15.4%
Brc1ccc2c(c1)OCCOCCOCCOCCOCCOCCO2 0.25%
Oc1c(Cl)cc(Cl)cc1C=Nc1ccc2c(c1)OCCO2 4.97%
Brc1ccc2c(c1)OCCOCCOCCOCCOCCO2 8.26%
O=S(=O)(c1ccc(SCc2cccc(Cl)c2)nc1)N1CCCC1 2.55%
CC(=O)c1cccc(OC(=O)C2=CC=CN3CCS(=O)(=O)N=C23)c1 7.32%
COc1ccc2c(c1)c1nc3ccccc3nc1n2Cc1ccc(OC)c(OC)c1 8.38%
COc1cccc(CN(C)C(=O)Nc2cccc(C(F)(F)F)c2)c1OC -4.29%
Brc1ccc(OCc2nnc3n2CCC3)cc1 5.52%
O=C(COc1cccnc1[N+](=O)[O-])N1CCc2ccccc21 0.83%
CCN(CC)c1ccc(-c2c(C#N)c(N)nc(OC)c2C#N)cc1 -1.06%
COc1ccc(N=c2sc3ccccc3n2C)cc1 3.05%
Cn1c(=Nc2ccccc2)sc2ccccc21 4.04%
